Records with an inconclusive call do not appear. Active and inactive are the calls of the source. Calls follow the shape of the dose curve; as a rule, active = well fitted inhibition curve with a large enough effect; inconclusive = small, poorly fitted or top-dose-only effect; inactive = flat fitted curve, though single readings scatter.
Key:
Assay in all cases: qHTS profiling for inhibitors of Plasmodium falciparum proliferation (AID 504749); also: nearly all actives have a fitted effect of over 60% in size
Conditions in all cases: P. falciparum in erythrocytes, SYBR Green DNA, 72 h; series mostly up to 28.7 µM
3D7 = tested on: 3D7
In short: (§1)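 In a 72 h erythrocytic culture (37 C, humidified, 5% CO2) at 2.5% hematocrit and 0.3% starting parasitemia, compounds were tested; SYBR Green I in detergent lysis buffer stained parasite DNA overnight.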

CP185 = tested on: CP185
In short: as §1

CP217 = tested on: CP217
In short: as §1

CP250 = tested on: CP250
In short: as §1

CP252 = tested on: CP252
In short: as §1

CP256 = tested on: CP256
In short: as §1

CP265 = tested on: CP265
In short: as §1

CP291 = tested on: CP291
In short: as §1

CP305 = tested on: CP305
In short: as §1

CP335 = tested on: CP335
In short: as §1

DIV30 = tested on: DIV30
In short: as §1

Dd2 = tested on: Dd2
In short: as §1

HB3 = tested on: HB3
In short: as §1

N140 = tested on: N140
In short: as §1

PC15 = tested on: PC15
In short: as §1

TAB113 = tested on: TAB113
In short: as §1

CP203 = tested on: CP203
In short: as §1

CP211 = tested on: CP211
In short: as §1

CP262 = tested on: CP262
In short: as §1

CP315 = tested on: CP315
In short: as §1

Measured: Potency
Potency is read from the fitted curve at half-maximal effect.

CCC/C=C/C=C/C(=O)OC1/C(=C/C(=O)OC)CC2CC(C(C)O)OC(=O)CC(O)CC3CC(OC(C)=O)C(C)(C)C(O)(CC4C/C(=C/C(=O)OC)CC(/C=C\C(C)(C)C1(O)O2)O4)O3 (centres undefined)
active: 3D7 2.82 µM | CP185 1 µM | CP217 794 nM | CP250 1 µM | CP252 1.26 µM | CP256 1.26 µM | CP265 1.41 µM | CP291 2.69 µM | CP305 1.9 µM | CP335 1.9 µM | DIV30 1.07 µM | Dd2 2.24 µM | HB3 2.24 µM | N140 1.12 µM | PC15 2.24 µM | TAB113 1.78 µM

CC1(C)[C@@H](C=C(Cl)Cl)[C@@H]1C(=O)OCc1c(F)c(F)cc(F)c1F
inactive: all assays above

C#CC1(O)C=CC2C3CCC4=CC(=O)CCC4C3CCC21CC (centres undefined)
active: CP291 15.1 µM | HB3 10 µM | PC15 11.2 µM
inactive: CP217 | CP252 | Dd2 | N140

CC(C)=CC1C(C(=O)OCc2coc(Cc3ccccc3)c2)C1(C)C (centres undefined)
not listed: CP256 | CP265 | TAB113
inactive: all other assays above

CCC(=O)OC1(c2ccccc2)CCN(C)CC1C (centres undefined)
active: Dd2 5.62 µM
inactive: 3D7 | CP211 | CP262 | CP315 | DIV30 | HB3 | PC15

CC12CCC3C4CCC(=O)C(O)=C4CCC3C1CCC2OC(=O)CCC1CCCC1 (centres undefined)
not listed: Dd2
inactive: all other assays above

CC1CC[C@@]2(NC1)OC1CC3C4CC[C@@H]5CC(O)CC[C@@]5(C)C4CC[C@]3(C)C1C2C (some centres undefined)
not listed: CP217 | CP256 | CP265 | CP335 | DIV30 | Dd2 | HB3 | N140
inactive: all other assays above

COC(=O)C1C(OC(=O)c2ccccc2)CC2CCC1N2C (centres undefined)
inactive: all assays above

CC(=O)Oc1ccc2c3c1OC1[C@@H](OC(C)=O)C=C[C@H]4[C@H](C2)N(C)CC[C@]314 (some centres undefined)
inactive: all assays above

CC(=O)[C@H]1CC[C@H]2C3CC[C@H]4C[C@H](O)CC[C@]4(C)C3CC[C@]12C (some centres undefined)
inactive: all assays above

C#C[C@]1(O)CC[C@H]2[C@@H]3CCC4=CC(=O)CCC4(C)[C@H]3CCC21C (some centres undefined)
inactive: all assays above

CCN(CC)C(=O)N[C@@H]1C=C2c3cccc4[nH]cc(c34)C[C@H]2N(C)C1
active: CP265 10 µM | DIV30 8.49 µM | Dd2 14.1 µM | N140 12.6 µM | TAB113 7.94 µM
inactive: CP203 | CP315

CN(C)C1C(=O)C(C(N)=O)C(=O)C2(O)C(=O)C3C(=O)c4c(O)cccc4C(C)(O)C3C(O)C12 (centres undefined)
active: CP335 6.01 µM | Dd2 3.55 µM
not listed: 3D7 | CP291 | DIV30 | HB3 | CP315
inactive: all other assays above

CC(=O)O[C@H]1C[C@H](O[C@H]2[C@@H](O)CC(O[C@H]3[C@@H](O)C[C@H](O[C@H]4CC[C@@]5(C)[C@H](CC[C@@H]6[C@@H]5CC[C@]5(C)[C@@H](C7=CC(=O)OC7)CC[C@]65O)C4)O[C@@H]3C)O[C@@H]2C)O[C@H](C)[C@H]1O[C@@H]1O[C@H](CO)[C@@H](O)[C@H](O)[C@H]1O (some centres undefined)
not listed: 3D7 | PC15 | CP203
inactive: all other assays above

NC(Cc1ccc(Oc2cc(I)c(O)c(I)c2)c(I)c1)C(=O)O (centres undefined)
not listed: N140
inactive: all other assays above

C=CC[C@]1(O)CCC2C3CCC4=CCCCC4C3CCC21C (some centres undefined)
not listed: Dd2 | HB3 | PC15
inactive: all other assays above

CCCC(C)C1(CC)C(=O)NC(=S)NC1=O (centres undefined)
inactive: all assays above

C=C1CC2C(CC[C@]3(C)C(=O)CCC23)[C@]2(C)C=CC(=O)C=C12 (some centres undefined)
not listed: CP335
inactive: all other assays above

CC(Cc1ccccc1)N(C)C (centres undefined)
not listed: CP262
inactive: all other assays above

O=C1CC2OCC=C3CN4CC[C@]56c7ccccc7N1C5C2[C@H]3C[C@H]46 (some centres undefined)
inactive: 3D7 | HB3 | PC15
active: CP256 8.91 µM | CP335 5.36 µM | Dd2 11.2 µM

CC(CO)NC(=O)C1C=C2c3cccc4[nH]cc(c34)CC2N(C)C1 (centres undefined)
inactive: all assays above

C[C@@H](N)[C@@H](O)c1ccc(O)c(O)c1
inactive: all assays above

CC(C)CCC(=O)OC1CCC2C3CCC4=CC(=O)CC[C@]4(C)C3CC[C@]12C (some centres undefined)
inactive: CP203 | CP211 | CP262 | CP305 | CP315 | DIV30
active: CP185 10 µM | CP250 10 µM | CP256 7.94 µM | CP265 7.94 µM | TAB113 7.08 µM

CN(C)[C@@H](Cc1ccccc1)c1ccccc1
active: Dd2 10 µM
inactive: all other assays above

O=C1CC2OCC=C3CN4CCC56c7ccccc7N1C5[C@H]2[C@H]3C[C@H]46 (some centres undefined) (tested in a mixture with another compound)
not listed: 3D7 | CP305 | DIV30 | Dd2 | HB3 | CP203 | CP262
inactive: all other assays above

C[C@]12CC[C@H]3[C@@H](CC[C@@]45O[C@@H]4C(=O)C(C#N)C[C@]35C)[C@@H]1CC[C@@H]2O (some centres undefined)
not listed: CP185 | CP217 | CP250 | CP252 | CP256 | CP265 | N140 | TAB113
inactive: all other assays above

C[C@]12CCC3C(CCC4=C(Cl)C(=O)CC[C@@]43C)C1CCC2O (some centres undefined)
inactive: all assays above
